Results as given in the supplement of paper PMC9492666.
Counter-ions that a name gives are not always drawn.

Experiments:
Details in all cases: 72 h
HCC1937 [1] = assay: relative cell viability, compound alone, vs DMSO (fraction of DMSO control); higher = less growth inhibition
MDA-MB-231 [2] = assay: as above
HCC1937 [3] = assay: relative cell viability, compound + RSL3, vs DMSO (fraction of DMSO control); higher = less growth inhibition
MDA-MB-231 [4] = assay: as above
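Wherever relative cell viability, compound + RSL3, vs DMSO is given: breast cancer cell viability read out with the CCK-8 kit after co-treatment of each compound with the ferroptosis inducer RSL3.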
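Wherever relative cell viability, compound alone, vs DMSO is given: viability read out with the CCK-8 kit in 96-well plates, screening a set of 303 compounds acting on lipid metabolism targets.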

Compound | relative cell viability (HCC1937 [1]) | relative cell viability (MDA-MB-231 [2]) | relative cell viability (HCC1937 [3]) | relative cell viability (MDA-MB-231 [4])
NC(CO)C(=O)O (racemic) [DL-Serine] | 0.683 | 0.77 |  | 
O=C(c1ccc(NS(=O)(=O)c2cccc3cccnc23)cc1)N1CCN(CC2CC2)CC1 [Mitapivat] + COC(=O)c1ccc([C@H]2c3[nH]c4ccccc4c3C[C@H](C(=O)OC)N2C(=O)CCl)cc1 [RSL3] |  |  | 0.558 | 0.654
COC(=O)N(CC(=O)O)Cc1cccc(OCc2nc(-c3ccc(Cl)cc3)oc2C)c1 | 1.08 | 0.834 |  | 
C[C@H](CCCC(C)(C)O)[C@H]1CC[C@H]2[C@@H]3CC=C4C[C@@H](O)CC[C@]4(C)[C@H]3CC[C@]12C [25-Hydroxycholesterol] + COC(=O)c1ccc([C@H]2c3[nH]c4ccccc4c3C[C@H](C(=O)OC)N2C(=O)CCl)cc1 [RSL3] |  |  | 0.572 | 0.649
O=C(Nc1ccccc1)c1cc([N+](=O)[O-])ccc1Cl | 1.08 | 1.03 |  | 
CCCCCCCCCc1ccc(B(O)O)cc1 [4-Nonylphenylboronic acid] + COC(=O)c1ccc([C@H]2c3[nH]c4ccccc4c3C[C@H](C(=O)OC)N2C(=O)CCl)cc1 [RSL3] |  |  | 0.546 | 0.732
O=C(CN1CCN(C(=O)c2ccco2)CC1)Nc1cc(C(F)(F)F)ccc1Cl | 0.767 | 0.892 |  | 
c1cc(-c2cnn3cc(-c4ccc(OCCN5CCCCC5)cc4)cnc23)ccn1 [Dorsomorphin] | 0.216 | 0.383 |  | 
CC(C)CCC[C@@H](C)[C@H]1CC[C@H]2[C@@H]3CC=C4C[C@@H](O)CC[C@]4(C)[C@H]3CC[C@]12C [Cholesterol] + COC(=O)c1ccc([C@H]2c3[nH]c4ccccc4c3C[C@H](C(=O)OC)N2C(=O)CCl)cc1 [RSL3] |  |  | 0.8 | 0.611
C=C(C)[C@@H]1CCC2=CC(=O)C[C@@H](C)[C@]2(C)C1 [Nootkatone] + COC(=O)c1ccc([C@H]2c3[nH]c4ccccc4c3C[C@H](C(=O)OC)N2C(=O)CCl)cc1 [RSL3] |  |  | 0.509 | 0.613
Cc1c(C)c2c(c(C)c1O)CCC(C)(COc1ccc(CC3SC(=O)NC3=O)cc1)O2 (stereo not drawn) [Troglitazone] + COC(=O)c1ccc([C@H]2c3[nH]c4ccccc4c3C[C@H](C(=O)OC)N2C(=O)CCl)cc1 [RSL3] |  |  | 0.431 | 0.686
O=c1c(-c2ccc(O)cc2)coc2cc(O)ccc12 [Daidzein] + COC(=O)c1ccc([C@H]2c3[nH]c4ccccc4c3C[C@H](C(=O)OC)N2C(=O)CCl)cc1 [RSL3] |  |  | 0.865 | 0.608
CCN(CC)CCCC(C)Nc1c2ccc(Cl)cc2nc2ccc(OC)cc12 (stereo not drawn) [Quinacrine dihydrochloride] + COC(=O)c1ccc([C@H]2c3[nH]c4ccccc4c3C[C@H](C(=O)OC)N2C(=O)CCl)cc1 [RSL3] |  |  | 0.301 | 0.283
COc1ccc(-c2cc(=O)c3c(O)c(OC)c(OC)c(OC)c3o2)cc1OC + COC(=O)c1ccc([C@H]2c3[nH]c4ccccc4c3C[C@H](C(=O)OC)N2C(=O)CCl)cc1 [RSL3] |  |  | 0.343 | 0.501
CC(C)(Oc1ccc(C(=O)c2ccc(Cl)cc2)cc1)C(=O)O [Choline Fenofibrate] + COC(=O)c1ccc([C@H]2c3[nH]c4ccccc4c3C[C@H](C(=O)OC)N2C(=O)CCl)cc1 [RSL3] |  |  | 0.469 | 0.692
CN(CCOc1ccc(CC2SC(=O)NC2=O)cc1)c1ccccn1 (stereo not drawn) [Rosiglitazone HCl] + COC(=O)c1ccc([C@H]2c3[nH]c4ccccc4c3C[C@H](C(=O)OC)N2C(=O)CCl)cc1 [RSL3] |  |  | 0.486 | 0.714
O=C(CCCCc1ccc2c(c1)OCO2)N1CCCCC1 + COC(=O)c1ccc([C@H]2c3[nH]c4ccccc4c3C[C@H](C(=O)OC)N2C(=O)CCl)cc1 [RSL3] |  |  | 0.262 | 0.562
CC1(C)CC[C@]2(C(=O)O[C@@H]3O[C@H](CO)[C@@H](O)[C@H](O)[C@H]3O)CC[C@]3(C)C(=CC[C@@H]4[C@@]5(C)CC[C@H](O[C@@H]6O[C@H](C(=O)O)[C@@H](O)[C@H](O)[C@H]6O[C@@H]6O[C@H](CO)[C@@H](O)[C@H](O)[C@H]6O)C(C)(C)[C@@H]5CC[C@]43C)[C@@H]2C1 [Ginsenoside Ro] + COC(=O)c1ccc([C@H]2c3[nH]c4ccccc4c3C[C@H](C(=O)OC)N2C(=O)CCl)cc1 [RSL3] |  |  | 0.375 | 0.478
CC(C)c1onc(-c2c(Cl)cccc2Cl)c1COc1ccc(/C=C/c2cccc(C(=O)O)c2)c(Cl)c1 + COC(=O)c1ccc([C@H]2c3[nH]c4ccccc4c3C[C@H](C(=O)OC)N2C(=O)CCl)cc1 [RSL3] |  |  | 0.874 | 0.699
CCNC1(C(N)=O)CCN(c2ncnc3c2nc(-c2ccccc2Cl)n3-c2ccc(Cl)cc2)CC1 [Otenabant] + COC(=O)c1ccc([C@H]2c3[nH]c4ccccc4c3C[C@H](C(=O)OC)N2C(=O)CCl)cc1 [RSL3] |  |  | 0.659 | 0.39

Compound | relative cell viability (HCC1937 [1]) | relative cell viability (MDA-MB-231 [2]) | relative cell viability (HCC1937 [3]) | relative cell viability (MDA-MB-231 [4])
Cc1nc(-c2nc(-c3ccc(OC(F)(F)F)cc3)no2)nn1Cc1cccc(N2CCC(S(C)(=O)=O)CC2)c1 + COC(=O)c1ccc([C@H]2c3[nH]c4ccccc4c3C[C@H](C(=O)OC)N2C(=O)CCl)cc1 [RSL3] |  |  | 0.417 | 0.559
c1cc(-c2cnn3cc(-c4ccc(OCCN5CCCCC5)cc4)cnc23)ccn1 [Dorsomorphin dihydrochloride] + COC(=O)c1ccc([C@H]2c3[nH]c4ccccc4c3C[C@H](C(=O)OC)N2C(=O)CCl)cc1 [RSL3] |  |  | 0.111 | 0.286
O=C(CCCCCCCC(=O)NCCO)NCCO [Adelmidrol] + COC(=O)c1ccc([C@H]2c3[nH]c4ccccc4c3C[C@H](C(=O)OC)N2C(=O)CCl)cc1 [RSL3] |  |  | 0.659 | 0.651
O=C1c2cccc(O)c2C(=O)c2c(O)cccc21 [Antrapurol] + COC(=O)c1ccc([C@H]2c3[nH]c4ccccc4c3C[C@H](C(=O)OC)N2C(=O)CCl)cc1 [RSL3] |  |  | 0.583 | 0.537
Cc1ccc(/C=C2\SC(=S)N(CCCCCC(=O)Nc3ccc(C(=O)O)c(O)c3)C2=O)cc1 + COC(=O)c1ccc([C@H]2c3[nH]c4ccccc4c3C[C@H](C(=O)OC)N2C(=O)CCl)cc1 [RSL3] |  |  | 0.632 | 0.577
O=C(O)/C=C/c1ccc(O)c(O)c1 [Caffeic Acid] + COC(=O)c1ccc([C@H]2c3[nH]c4ccccc4c3C[C@H](C(=O)OC)N2C(=O)CCl)cc1 [RSL3] |  |  | 0.623 | 0.426
Cc1coc2c1C(=O)C(=O)c1c-2ccc2c(C)cccc12 [Tanshinone I] + COC(=O)c1ccc([C@H]2c3[nH]c4ccccc4c3C[C@H](C(=O)OC)N2C(=O)CCl)cc1 [RSL3] |  |  | 0.218 | 0.305
COP(=O)(OC)OC(c1ccc(Cl)cc1)P(=O)(OC)OC (stereo not drawn) [Mifobate] + COC(=O)c1ccc([C@H]2c3[nH]c4ccccc4c3C[C@H](C(=O)OC)N2C(=O)CCl)cc1 [RSL3] |  |  | 0.632 | 0.669
O=C(O)CCCc1cc2cc(Cl)ccc2n1S(=O)(=O)c1ccc2ncsc2c1 [Lanifibranor] + COC(=O)c1ccc([C@H]2c3[nH]c4ccccc4c3C[C@H](C(=O)OC)N2C(=O)CCl)cc1 [RSL3] |  |  | 0.464 | 0.786
Fc1ccc(-c2c3cccc(C(F)(F)F)c3nn2Cc2ccc(F)cc2Cl)cc1 + COC(=O)c1ccc([C@H]2c3[nH]c4ccccc4c3C[C@H](C(=O)OC)N2C(=O)CCl)cc1 [RSL3] |  |  | 0.756 | 0.578
CCN(CC)C(=O)N1CCN(C)CC1 [Diethylcarbamazine citrate] + COC(=O)c1ccc([C@H]2c3[nH]c4ccccc4c3C[C@H](C(=O)OC)N2C(=O)CCl)cc1 [RSL3] |  |  | 0.61 | 0.581
Cc1cccc(Nc2cc(Cl)nc(SCC(=O)O)n2)c1C [Pirinixic Acid] + COC(=O)c1ccc([C@H]2c3[nH]c4ccccc4c3C[C@H](C(=O)OC)N2C(=O)CCl)cc1 [RSL3] |  |  | 0.603 | 0.495
Cc1c(C(=O)NN2CCOCC2)nn(-c2ccc(Cl)cc2Cl)c1-c1ccc(I)cc1 + COC(=O)c1ccc([C@H]2c3[nH]c4ccccc4c3C[C@H](C(=O)OC)N2C(=O)CCl)cc1 [RSL3] |  |  | 0.0566 | 0.297
COc1cc(N2CCN(C)CC2)ccc1Nc1ncc2c(n1)N(C1CCC1)C(=O)N(c1c(C)cccc1C)C2 + COC(=O)c1ccc([C@H]2c3[nH]c4ccccc4c3C[C@H](C(=O)OC)N2C(=O)CCl)cc1 [RSL3] |  |  | 0.334 | 0.747
CC1=C[C@]2(O)O[C@@]3(CC2=C(C)C)[C@@H](C)CC[C@@H]13 [Curcumenol] + COC(=O)c1ccc([C@H]2c3[nH]c4ccccc4c3C[C@H](C(=O)OC)N2C(=O)CCl)cc1 [RSL3] |  |  | 0.369 | 0.517
COc1cc(F)c(C(C)C)cc1-c1ccc(C(F)(F)F)cc1CN1C(=O)O[C@H](c2cc(C(F)(F)F)cc(C(F)(F)F)c2)[C@@H]1C [Anacetrapib] + COC(=O)c1ccc([C@H]2c3[nH]c4ccccc4c3C[C@H](C(=O)OC)N2C(=O)CCl)cc1 [RSL3] |  |  | 0.622 | 0.497
N=C(N)NC(=N)NCCc1ccccc1 [Phenformin hydrochloride] + COC(=O)c1ccc([C@H]2c3[nH]c4ccccc4c3C[C@H](C(=O)OC)N2C(=O)CCl)cc1 [RSL3] |  |  | 0.653 | 0.543
CN(C)c1cccc(-c2c3c(=O)n(-c4ccccc4Cl)[nH]c3cc(=O)n2C)c1 + COC(=O)c1ccc([C@H]2c3[nH]c4ccccc4c3C[C@H](C(=O)OC)N2C(=O)CCl)cc1 [RSL3] |  |  | 0.433 | 0.579
N#Cc1c(O)c2c(-c3ccc(-c4ccccc4O)cc3)csc2[nH]c1=O + COC(=O)c1ccc([C@H]2c3[nH]c4ccccc4c3C[C@H](C(=O)OC)N2C(=O)CCl)cc1 [RSL3] |  |  | 0.412 | 0.423
